# Laboratory results published in PubChem BioAssay (NCI).
# Compounds without any hit were thinned out: in the full panel of roughly 83,000, 20% have a hit.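 48-hour exposure, single concentration, 96-well plates; percent growth endpoint where 0 means no net growth. Active: below 10.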 A number with no mark means an inactive call. Active and inactive are the calls of the source.
# Assays:
# Assay in all cases: NCI-60 one-dose screen, 48 h (100 = growth as untreated, 0 = no growth, -100 = all killed)
# Settings in all cases: 10 µM unless noted
# NCI-H23 lung = test system: NCI-H23 lung
# NCI-H226 lung = test system: NCI-H226 lung
# NCI-H322M lung = test system: NCI-H322M lung
# HOP-62 NSCLC = test system: HOP-62 NSCLC
# NCI-H460 lung = test system: NCI-H460 lung
# HOP-92 NSCLC = test system: HOP-92 NSCLC
# NCI-H522 lung = test system: NCI-H522 lung
# A549/ATCC NSCLC = test system: A549/ATCC NSCLC
# 786-0 renal = test system: 786-0 renal
# COLO 205 colon = test system: COLO 205 colon
# DU-145 prostate = test system: DU-145 prostate
# K-562 leukemia = test system: K-562 leukemia
# MALME-3M melanoma = test system: MALME-3M melanoma
# MDA-MB-231 breast = test system: MDA-MB-231 breast
# RXF 393 renal = test system: RXF 393 renal
# SF-268 CNS = test system: SF-268 CNS
# SF-295 CNS = test system: SF-295 CNS
# SF-539 CNS = test system: SF-539 CNS
# UACC-257 melanoma = test system: UACC-257 melanoma
# M14 melanoma = test system: M14 melanoma
SMILES,growth (NCI-H23 lung),growth (NCI-H226 lung),growth (NCI-H322M lung),growth (HOP-62 NSCLC),growth (NCI-H460 lung),growth (HOP-92 NSCLC),growth (NCI-H522 lung),growth (A549/ATCC NSCLC),growth (786-0 renal),growth (COLO 205 colon),growth (DU-145 prostate),growth (K-562 leukemia),growth (MALME-3M melanoma),growth (MDA-MB-231 breast),growth (RXF 393 renal),growth (SF-268 CNS),growth (SF-295 CNS),growth (SF-539 CNS),growth (UACC-257 melanoma),growth (M14 melanoma)
COc1ccc(/C=N/NC(=O)COCC(=O)N/N=C/c2ccc(OC)cc2)cc1,107%,99.5%,113%,117%,107%,92.5%,107%,98.3%,106%,111%,113%,102%,115%,98.4%,104%,110%,97.1%,100%,96.6%,115%
O=C(c1ccccc1)c1ccc(-c2ccc(O)cc2)cc1,66.1%,89.3%,37.8%,43%,43.8%,71.7%,25.8%,38.6%,72.8%,142%,69.8%,90.2%,84%,55.4%,-4.28% (active),67.4%,29.6%,79.5%,25.3%,25.8%
CCOc1ccc(C(=O)NCC(C)C)cc1,107%,104%,101%,95.8%,103%,103%,97.8%,108%,97.6%,101%,110%,102%,101%,93.2%,108%,102%,99.5%,94.4%,110%,97%
NC(=S)N/N=C/c1ccc(Cl)cc1,98.1%,97.5%,104%,113%,106%,91%,87.8%,106%,104%,131%,120%,92.8%,109%,111%,97.4%,109%,97.4%,106%,91.7%,108%
Cc1ccc(S(=O)(=O)Oc2ccc3sc4c(CO)ccc(NCCN(C)C)c4c(=O)c3c2)cc1,-79.5% [100 µM] (active),-42.2% [100 µM] (active),-98.2% [100 µM] (active),-68.3% [100 µM] (active),-83% [100 µM] (active),-80.1% [100 µM] (active),-74.4% [100 µM] (active),-70.9% [100 µM] (active),-73.4% [100 µM] (active),-87.6% [100 µM] (active),-97.6% [100 µM] (active),-61.4% [100 µM] (active),-89.5% [100 µM] (active),-90.7% [100 µM] (active),-57.5% [100 µM] (active),-61.3% [100 µM] (active),-78.7% [100 µM] (active),-93.1% [100 µM] (active),-82% [100 µM] (active),-96.5% [100 µM] (active)
c1ccc(Nc2ccccn2)nc1,95.9%,89%,100%,95.9%,96.5%,95.8%,88.2%,109%,97.6%,104%,120%,90.5%,83.4%,97.1%,97.9%,102%,99.3%,94.6%,95.3%,99.9%
Nc1ncnc(Nc2ccc(C(F)(F)F)cc2)n1,100%,103%,102%,103%,106%,76.7%,98.5%,93.6%,97.7%,108%,107%,98.9%,105%,102%,113%,101%,101%,107%,95.5%,103%
CCN(Cc1ccc(Cl)c(Cl)c1)c1ccc2nc(N)nc(N)c2c1C,-76.6% (active),-62.2% (active),-94.3% (active),-74.2% (active),-95.8% (active),-90.9% (active),-64.7% (active),-55.9% (active),-89.5% (active),-96.1% (active),-85.5% (active),-83.9% (active),-84% (active),-84.9% (active),-80.1% (active),-70.1% (active),-62.8% (active),-97.8% (active),-77.7% (active),-70.1% (active)
OCCNc1ccccc1,95.6%,97.7%,104%,105%,106%,92.7%,99.5%,103%,99.9%,107%,103%,104%,102%,104%,109%,97.2%,108%,95.9%,108%,97.8%
Nc1ccc(F)cc1F,103%,94.8%,97.4%,109%,105%,77.4%,102%,105%,98.6%,110%,110%,107%,111%,93.7%,92.2%,109%,104%,94.3%,111%,101%
C=CCS(C)(=O)=O,106%,96.7%,102%,87.3%,105%,99.4%,92.8%,92.9%,99.4%,96.5%,108%,103%,121%,97.9%,98%,103%,93.8%,96.3%,89.5%,95.8%
Cc1ccc(S(=O)(=O)NC(=O)NCCSSCCNC(=O)NS(=O)(=O)c2ccc(C)cc2)cc1,102%,91%,101%,105%,103%,92.2%,94.9%,100%,104%,129%,110%,103%,97.3%,116%,102%,102%,95.3%,87.5%,89.1%,111%
CC(=O)Nc1ccc(O)c(C)c1,99.8%,95%,100%,98%,104%,100%,93.5%,88.1%,105%,109%,109%,98.6%,98.8%,96.9%,116%,100%,105%,100%,87.8%,100%
COC1OC(CO)C(OC)C(O)C1O (stereo not given),105%,102%,99.9%,102%,97.4%,111%,113%,103%,101%,113%,105%,102%,111%,111%,99.4%,95.7%,96.7%,99%,106%,103%
O=C(OCC1CCCO1)c1ccc([N+](=O)[O-])cc1 (stereo not given),105%,92.5%,100%,92.6%,95.5%,91.8%,94.2%,90.9%,91%,103%,113%,111%,106%,106%,102%,106%,102%,102%,85.5%,101%
CC1CN(CCO)CC(C)O1 (stereo not given),106%,95.2%,102%,99.3%,110%,103%,108%,100%,104%,117%,107%,98.9%,99.7%,101%,132%,99.7%,104%,98.4%,105%,108%
C/C=C/C1OCC(CC)C(CCC)O1 (stereo not given),113%,111%,111%,111%,109%,110%,91.1%,88%,111%,114%,115%,89.3%,114%,100%,124%,101%,113%,99.1%,93.5%,104%
